Assays:
Assay in all cases: DAPPL (digital affinity profiling via proximity ligation, sequencing); 10 mM Tris-HCl pH 7.5, 50 mM NaCl, 1 mM DTT, 4% glycerol, room temperature, 30 min; GST-TFs on glutathione beads, 16-mer random dsDNA library, 0.1% formaldehyde crosslink after washing; high values mean tight binding
Conditions in all cases: protein: recombinant; tags: N-terminal GST; dsDNA, one strand shown
GABPA = biological target: T1, GABPA (Homo sapiens, UniProt Q06546 1-454)
T1 sequence: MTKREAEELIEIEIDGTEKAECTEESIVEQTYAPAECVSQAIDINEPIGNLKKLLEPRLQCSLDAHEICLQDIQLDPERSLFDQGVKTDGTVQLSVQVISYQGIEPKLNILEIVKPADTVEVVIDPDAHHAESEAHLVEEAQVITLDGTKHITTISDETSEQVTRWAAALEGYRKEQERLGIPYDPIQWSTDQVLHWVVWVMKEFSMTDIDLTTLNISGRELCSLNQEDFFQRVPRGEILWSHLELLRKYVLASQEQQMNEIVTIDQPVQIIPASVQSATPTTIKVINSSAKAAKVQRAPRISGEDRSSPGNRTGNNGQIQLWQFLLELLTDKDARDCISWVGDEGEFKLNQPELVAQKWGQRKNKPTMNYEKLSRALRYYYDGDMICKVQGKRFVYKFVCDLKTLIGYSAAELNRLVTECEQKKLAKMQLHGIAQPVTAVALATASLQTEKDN
In short: (§1)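 Yeast served to express human transcription factors as GST fusions, which were then captured on glutathione beads and labelled with DNA barcodes. Pooled with a tag-only sample, they were incubated with 200 nmole of a 16-mer random double-stranded DNA library for 30 min at room temperature in Tris/NaCl/DTT/glycerol buffer, washed, crosslinked with 0.1% formaldehyde, ligated by proximity, amplified by PCR and sequenced. Dividing each hexamer's read frequency for a factor by its frequency for the tag-only sample gives the binding signal.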

ERG = biological target: T2, ERG (Homo sapiens, UniProt P11308 1-479)
T2 sequence: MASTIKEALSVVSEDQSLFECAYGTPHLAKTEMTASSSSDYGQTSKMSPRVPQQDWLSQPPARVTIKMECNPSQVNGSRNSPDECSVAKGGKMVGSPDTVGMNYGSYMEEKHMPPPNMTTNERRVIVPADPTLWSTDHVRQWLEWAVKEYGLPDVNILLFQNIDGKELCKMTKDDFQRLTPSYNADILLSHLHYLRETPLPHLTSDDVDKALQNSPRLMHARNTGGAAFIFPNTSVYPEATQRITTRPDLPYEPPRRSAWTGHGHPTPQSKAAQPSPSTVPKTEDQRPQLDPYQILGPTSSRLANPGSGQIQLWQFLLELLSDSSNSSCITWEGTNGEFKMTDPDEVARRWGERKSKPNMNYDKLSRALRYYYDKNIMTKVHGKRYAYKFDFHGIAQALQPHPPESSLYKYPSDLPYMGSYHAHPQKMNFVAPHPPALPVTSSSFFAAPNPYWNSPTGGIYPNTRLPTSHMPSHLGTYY
In short: as §1

ELF1 = ELF1 (Homo sapiens, UniProt P32519 1-619)
Sequence of ELF1 (P32519 whole entry): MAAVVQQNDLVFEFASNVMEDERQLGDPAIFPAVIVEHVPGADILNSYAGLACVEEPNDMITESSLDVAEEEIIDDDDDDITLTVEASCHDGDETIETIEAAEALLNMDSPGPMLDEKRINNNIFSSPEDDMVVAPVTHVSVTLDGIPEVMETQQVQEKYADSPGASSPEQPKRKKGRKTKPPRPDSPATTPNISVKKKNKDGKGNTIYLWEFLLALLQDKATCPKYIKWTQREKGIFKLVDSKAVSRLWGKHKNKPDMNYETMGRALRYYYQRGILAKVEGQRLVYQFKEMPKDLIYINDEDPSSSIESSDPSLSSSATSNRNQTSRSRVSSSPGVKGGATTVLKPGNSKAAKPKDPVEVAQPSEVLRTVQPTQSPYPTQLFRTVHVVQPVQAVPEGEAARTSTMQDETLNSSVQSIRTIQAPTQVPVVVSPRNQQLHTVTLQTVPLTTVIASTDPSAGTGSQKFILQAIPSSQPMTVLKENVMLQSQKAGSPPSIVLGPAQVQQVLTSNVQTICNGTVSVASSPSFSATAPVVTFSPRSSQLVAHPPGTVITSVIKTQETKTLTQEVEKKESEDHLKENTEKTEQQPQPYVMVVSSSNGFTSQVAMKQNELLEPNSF
In short: as §1

EHF = biological target: T3, EHF (Homo sapiens, UniProt Q9NZC4 1-300)
T3 sequence: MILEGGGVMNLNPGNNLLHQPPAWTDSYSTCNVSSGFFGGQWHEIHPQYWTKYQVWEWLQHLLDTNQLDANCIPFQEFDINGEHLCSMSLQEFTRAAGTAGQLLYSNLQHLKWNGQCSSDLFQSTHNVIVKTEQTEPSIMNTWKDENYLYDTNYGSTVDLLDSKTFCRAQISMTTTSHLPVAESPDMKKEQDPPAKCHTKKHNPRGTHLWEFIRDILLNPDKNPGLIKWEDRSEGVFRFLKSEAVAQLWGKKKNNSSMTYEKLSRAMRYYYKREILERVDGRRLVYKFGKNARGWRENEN
In short: as §1

SPIB = SPIB (Homo sapiens, UniProt Q01892 1-262)
Sequence of SPIB (Q01892 whole entry): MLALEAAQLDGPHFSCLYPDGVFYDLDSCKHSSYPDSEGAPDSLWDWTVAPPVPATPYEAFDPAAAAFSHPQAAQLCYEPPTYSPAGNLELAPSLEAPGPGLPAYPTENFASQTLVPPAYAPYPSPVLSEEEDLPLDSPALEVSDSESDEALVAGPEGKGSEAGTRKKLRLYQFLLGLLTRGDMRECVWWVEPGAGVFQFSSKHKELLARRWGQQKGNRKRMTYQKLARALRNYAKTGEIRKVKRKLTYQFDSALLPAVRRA
In short: as §1

ELK3 = biological target: T4, ELK3 (Homo sapiens, UniProt P41970 1-407)
T4 sequence: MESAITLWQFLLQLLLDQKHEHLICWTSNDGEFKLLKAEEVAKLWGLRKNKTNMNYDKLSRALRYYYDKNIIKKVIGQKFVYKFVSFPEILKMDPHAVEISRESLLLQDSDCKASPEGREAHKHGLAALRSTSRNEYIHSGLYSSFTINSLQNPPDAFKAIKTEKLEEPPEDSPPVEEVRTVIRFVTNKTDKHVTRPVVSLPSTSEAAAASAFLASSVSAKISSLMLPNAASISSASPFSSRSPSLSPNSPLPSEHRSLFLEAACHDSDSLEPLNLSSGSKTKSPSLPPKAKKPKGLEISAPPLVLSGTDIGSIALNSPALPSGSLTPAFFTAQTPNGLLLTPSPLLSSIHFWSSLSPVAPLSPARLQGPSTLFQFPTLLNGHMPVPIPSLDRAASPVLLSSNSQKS
In short: as §1

SPIC = biological target: T5, SPIC (Homo sapiens, UniProt Q8N5J4 1-248)
T5 sequence: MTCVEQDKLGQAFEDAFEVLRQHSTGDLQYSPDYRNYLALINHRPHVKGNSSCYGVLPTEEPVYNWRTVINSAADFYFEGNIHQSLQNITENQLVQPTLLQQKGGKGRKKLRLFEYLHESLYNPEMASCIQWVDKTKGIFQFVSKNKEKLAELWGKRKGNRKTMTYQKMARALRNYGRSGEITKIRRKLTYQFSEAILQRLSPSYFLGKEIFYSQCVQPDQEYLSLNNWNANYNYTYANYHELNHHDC
In short: as §1

ELF3 = biological target: T6, ELF3 (Homo sapiens, UniProt P78545 1-371)
T6 sequence: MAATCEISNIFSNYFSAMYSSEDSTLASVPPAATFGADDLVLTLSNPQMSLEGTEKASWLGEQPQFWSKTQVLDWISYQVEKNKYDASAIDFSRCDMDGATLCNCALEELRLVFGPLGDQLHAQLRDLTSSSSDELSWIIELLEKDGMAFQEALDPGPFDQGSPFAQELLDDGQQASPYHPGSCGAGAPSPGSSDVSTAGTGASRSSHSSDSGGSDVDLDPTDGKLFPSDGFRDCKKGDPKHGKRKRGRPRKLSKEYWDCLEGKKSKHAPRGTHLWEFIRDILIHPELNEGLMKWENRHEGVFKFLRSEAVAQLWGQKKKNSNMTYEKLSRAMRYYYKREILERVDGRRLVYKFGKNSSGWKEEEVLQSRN
In short: as §1

ETV1 = ETV1 (Homo sapiens, UniProt P50549 1-477)
Sequence of ETV1 (P50549 whole entry): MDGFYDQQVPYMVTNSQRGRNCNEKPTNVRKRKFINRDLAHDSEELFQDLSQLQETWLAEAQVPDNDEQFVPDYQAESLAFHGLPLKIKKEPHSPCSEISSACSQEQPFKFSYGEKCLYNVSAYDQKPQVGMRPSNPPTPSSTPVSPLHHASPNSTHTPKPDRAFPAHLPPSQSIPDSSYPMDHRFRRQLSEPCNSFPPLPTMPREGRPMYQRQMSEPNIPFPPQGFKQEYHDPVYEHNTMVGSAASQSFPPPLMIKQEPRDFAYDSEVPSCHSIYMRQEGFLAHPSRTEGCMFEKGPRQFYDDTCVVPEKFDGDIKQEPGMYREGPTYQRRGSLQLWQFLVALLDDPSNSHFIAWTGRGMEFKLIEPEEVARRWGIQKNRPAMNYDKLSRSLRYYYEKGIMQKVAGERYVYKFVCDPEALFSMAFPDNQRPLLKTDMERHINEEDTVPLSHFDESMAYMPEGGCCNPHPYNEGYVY
In short: as §1

ERF = biological target: T7, ERF (Homo sapiens, UniProt P50548 1-548)
T7 sequence: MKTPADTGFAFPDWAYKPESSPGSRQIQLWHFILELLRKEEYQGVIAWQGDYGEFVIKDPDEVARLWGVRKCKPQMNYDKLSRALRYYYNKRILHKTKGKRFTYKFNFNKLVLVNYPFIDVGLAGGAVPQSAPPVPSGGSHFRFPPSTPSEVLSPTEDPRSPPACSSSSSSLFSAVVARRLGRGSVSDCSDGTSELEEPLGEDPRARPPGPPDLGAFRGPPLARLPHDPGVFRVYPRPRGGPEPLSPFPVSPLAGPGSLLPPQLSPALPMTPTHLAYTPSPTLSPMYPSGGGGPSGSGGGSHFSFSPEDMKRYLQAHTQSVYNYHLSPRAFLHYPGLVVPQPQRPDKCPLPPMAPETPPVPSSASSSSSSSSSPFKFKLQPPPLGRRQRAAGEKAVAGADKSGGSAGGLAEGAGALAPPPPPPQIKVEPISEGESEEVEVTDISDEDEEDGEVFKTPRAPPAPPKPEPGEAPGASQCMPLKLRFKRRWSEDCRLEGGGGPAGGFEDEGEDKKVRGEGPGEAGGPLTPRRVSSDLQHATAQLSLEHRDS
In short: as §1

ETV3L = biological target: T8, ETV3L (Homo sapiens, UniProt Q6ZN32 1-361)
T8 sequence: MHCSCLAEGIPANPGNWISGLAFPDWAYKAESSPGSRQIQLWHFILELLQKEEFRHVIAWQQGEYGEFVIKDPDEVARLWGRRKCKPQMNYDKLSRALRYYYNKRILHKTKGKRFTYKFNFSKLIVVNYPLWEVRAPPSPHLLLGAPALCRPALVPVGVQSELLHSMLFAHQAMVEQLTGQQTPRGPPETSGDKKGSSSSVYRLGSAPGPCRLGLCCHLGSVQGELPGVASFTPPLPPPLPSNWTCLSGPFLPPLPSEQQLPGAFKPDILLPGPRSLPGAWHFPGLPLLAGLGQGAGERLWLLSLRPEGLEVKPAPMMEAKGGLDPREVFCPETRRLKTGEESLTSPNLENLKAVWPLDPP
In short: as §1

ETS2 = biological target: T9, ETS2 (Homo sapiens, UniProt P15036 1-469)
T9 sequence: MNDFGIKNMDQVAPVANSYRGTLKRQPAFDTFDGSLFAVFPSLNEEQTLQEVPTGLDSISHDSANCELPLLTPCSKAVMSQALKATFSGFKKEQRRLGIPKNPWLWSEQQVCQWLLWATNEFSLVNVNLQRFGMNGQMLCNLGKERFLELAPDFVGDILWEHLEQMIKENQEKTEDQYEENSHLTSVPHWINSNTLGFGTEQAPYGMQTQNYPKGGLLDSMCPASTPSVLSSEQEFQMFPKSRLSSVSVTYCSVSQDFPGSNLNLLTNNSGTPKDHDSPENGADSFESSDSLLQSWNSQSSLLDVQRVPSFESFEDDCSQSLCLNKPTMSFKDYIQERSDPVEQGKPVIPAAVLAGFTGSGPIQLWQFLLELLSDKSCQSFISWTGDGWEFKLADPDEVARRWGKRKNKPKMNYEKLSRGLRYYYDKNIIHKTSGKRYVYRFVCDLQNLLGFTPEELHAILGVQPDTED
In short: as §1

ETV7 = biological target: T10, ETV7 (Homo sapiens, UniProt Q9Y603 1-341)
T10 sequence: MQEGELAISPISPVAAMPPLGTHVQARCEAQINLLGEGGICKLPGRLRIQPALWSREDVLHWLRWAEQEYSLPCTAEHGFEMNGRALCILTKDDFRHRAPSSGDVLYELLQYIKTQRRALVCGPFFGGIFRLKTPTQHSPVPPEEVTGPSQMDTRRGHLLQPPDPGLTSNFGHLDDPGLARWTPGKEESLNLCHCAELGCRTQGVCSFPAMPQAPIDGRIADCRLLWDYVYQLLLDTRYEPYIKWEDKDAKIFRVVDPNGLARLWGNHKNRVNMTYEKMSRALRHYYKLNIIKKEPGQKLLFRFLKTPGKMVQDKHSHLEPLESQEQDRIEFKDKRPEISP
In short: as §1

ETV6 = ETV6 (Homo sapiens, UniProt P41212 1-452)
Sequence of ETV6 (P41212 whole entry): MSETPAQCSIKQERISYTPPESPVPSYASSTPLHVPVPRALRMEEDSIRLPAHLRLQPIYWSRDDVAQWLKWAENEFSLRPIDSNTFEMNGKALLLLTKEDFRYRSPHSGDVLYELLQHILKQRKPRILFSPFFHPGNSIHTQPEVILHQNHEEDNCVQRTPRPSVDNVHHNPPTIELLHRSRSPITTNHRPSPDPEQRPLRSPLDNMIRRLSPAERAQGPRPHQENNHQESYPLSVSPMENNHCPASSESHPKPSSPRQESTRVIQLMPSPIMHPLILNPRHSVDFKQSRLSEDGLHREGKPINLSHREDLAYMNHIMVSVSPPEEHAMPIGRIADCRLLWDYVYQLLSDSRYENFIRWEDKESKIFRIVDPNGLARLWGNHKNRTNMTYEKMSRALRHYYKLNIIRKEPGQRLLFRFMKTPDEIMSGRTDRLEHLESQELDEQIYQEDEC
In short: as §1

ETV3 = biological target: T11, ETV3 (Homo sapiens, UniProt P41162-2 1-143)
T11 sequence: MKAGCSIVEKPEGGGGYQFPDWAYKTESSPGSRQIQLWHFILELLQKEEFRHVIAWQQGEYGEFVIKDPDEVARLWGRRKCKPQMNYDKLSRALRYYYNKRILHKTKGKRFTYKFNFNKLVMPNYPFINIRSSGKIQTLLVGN
In short: as §1

ELK4 = biological target: T12, ELK4 (Homo sapiens, UniProt P28324-2 1-405)
T12 sequence: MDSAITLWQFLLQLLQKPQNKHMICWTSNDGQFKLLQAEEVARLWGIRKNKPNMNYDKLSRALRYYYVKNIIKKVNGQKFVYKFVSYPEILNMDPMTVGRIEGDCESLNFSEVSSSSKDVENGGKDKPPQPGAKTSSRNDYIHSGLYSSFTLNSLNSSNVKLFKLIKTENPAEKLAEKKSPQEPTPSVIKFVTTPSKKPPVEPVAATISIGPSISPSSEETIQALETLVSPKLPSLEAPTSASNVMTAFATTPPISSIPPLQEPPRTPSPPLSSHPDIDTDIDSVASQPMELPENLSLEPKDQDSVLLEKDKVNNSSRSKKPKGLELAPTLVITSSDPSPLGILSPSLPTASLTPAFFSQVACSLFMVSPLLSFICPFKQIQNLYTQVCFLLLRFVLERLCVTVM
In short: as §1

Q: How did the binding signal (GABPA) turn out when ATAGGC was run?
A: Its binding signal is 1.01 fold enrichment (6-mer frequency, TF over GST control).

Q: And the binding signal (ERG)?
A: Its binding signal is 1.01 fold enrichment (6-mer frequency, TF over GST control).

Q: What about the binding signal (ELF1) of the same sequence?
A: Its binding signal is 1.03 fold enrichment (6-mer frequency, TF over GST control).

Q: What about the binding signal (EHF) of the same sequence?
A: The binding signal was 1.04 fold enrichment (6-mer frequency, TF over GST control).

Q: What about the binding signal (SPIB) of the same sequence?
A: The binding signal was 1.11 fold enrichment (6-mer frequency, TF over GST control).

Q: And the binding signal (ELK3)?
A: Its binding signal is 1.02 fold enrichment (6-mer frequency, TF over GST control).

Q: And the binding signal (SPIC)?
A: The binding signal was 1.06 fold enrichment (6-mer frequency, TF over GST control).

Q: And the binding signal (ELF3)?
A: The binding signal was 1.07 fold enrichment (6-mer frequency, TF over GST control).

Q: What about the binding signal (ETV1) of the same sequence?
A: The binding signal was 1.01 fold enrichment (6-mer frequency, TF over GST control).

Q: And the binding signal (ERF)?
A: The binding signal was 1.04 fold enrichment (6-mer frequency, TF over GST control).

Q: What about the binding signal (ETV3L) of the same sequence?
A: Its binding signal is 1.02 fold enrichment (6-mer frequency, TF over GST control).

Q: And the binding signal (ETS2)?
A: Its binding signal is 1.01 fold enrichment (6-mer frequency, TF over GST control).

Q: And the binding signal (ETV7)?
A: The binding signal was 1.01 fold enrichment (6-mer frequency, TF over GST control).

Q: What about the binding signal (ETV6) of the same sequence?
A: The binding signal was 1.04 fold enrichment (6-mer frequency, TF over GST control).

Q: How did the binding signal (ERG) turn out when ATCCGT was run?
A: Its binding signal is 1.04 fold enrichment (6-mer frequency, TF over GST control).

Q: What about the binding signal (SPIB) of the same sequence?
A: The binding signal was 1.1 fold enrichment (6-mer frequency, TF over GST control).

Q: And the binding signal (SPIC)?
A: Its binding signal is 1 fold enrichment (6-mer frequency, TF over GST control).

Q: And the binding signal (ETV3)?
A: The binding signal was 1.04 fold enrichment (6-mer frequency, TF over GST control).

Q: GTTGGT was tested. Which binding signal (GABPA) did it give?
A: Its binding signal is 1.04 fold enrichment (6-mer frequency, TF over GST control).

Q: What about the binding signal (ELK4) of the same sequence?
A: The binding signal was 1.09 fold enrichment (6-mer frequency, TF over GST control).

Q: What about the binding signal (ETV7) of the same sequence?
A: The binding signal was 1.02 fold enrichment (6-mer frequency, TF over GST control).

Reference: publication PMC7862700, “An all-to-all approach to the identification of sequence-specific readers for epigenetic DNA modifications on cytosine”
